Bioassay records (PubChem BioAssay)
TGFb SMAD3 inh: blocks TGF-b signaling; hit rate 1.2% among 410,000; HepG2 CAGA-GFP TGF-b/SMAD3 reporter, GFP fluorescence, 18 h; TGF-beta stimulated, 500 pg/mL final; Potency, µM (titrated, usually from 46.1 µM), without a hit: top-dose activity, negative = inhibition, actives largely listed as inhibitors; also: potency is read from the fitted curve at half-maximal effect; % is scaled to controls: 0 for no effect and ±100 for the full control effect; nearly all actives have a fitted effect of over 65% in size
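Inhibition of TGF-beta-driven CAGA-GFP reporter expression in HEPG2 cells is measured by cellular GFP fluorescence after 18 h stimulation with 500 pg/mL recombinant TGF-beta in 1% FBS medium at 37 degrees C.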
DT40 TDP1 no CPT: qHTS for Inhibitors of human tyrosyl-DNA phosphodiesterase 1 (TDP1): qHTS in cells in absence of CPT | DT40 Tdp1-/- hTDP1 cells, no CPT, ATP luminescence, 48 h | Potency, µM (doses to about 46.2 µM), for the others: top-dose activity change, negative = growth inhibition, hits mostly inhibitors | hit rate 15% among 420,000 | AID 686978, 2013; also: potency is read from the fitted curve at half-maximal effect; % is scaled to controls: 0 for no effect and ±100 for the full control effect; nearly all actives have a fitted effect of over 55% in size
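No-CPT arm: Tdp1-/-;hTDP1 DT40 cells (400/well) plus compounds, incubated ≥48 hr at 37 °C. Readout CellTiter-Glo luminescence.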
DT40 TDP1 CPT: DT40-hTDP1 cell growth loss with CPT; Potency, µM (top dose mostly 46.2 µM), for the others: at the top dose activity change, negative = growth inhibition, most hits filed as inhibitors; AID 686979; chicken DT40 Tdp1-/-;hTDP1 cells + 20 nM CPT, ATP luminescence, 48 h; hit rate 12% among 420,000; also: potency is read from the fitted curve at half-maximal effect; % is scaled to controls: 0 for no effect and ±100 for the full control effect; nearly all actives have a fitted effect of over 55% in size
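Cell growth measured by CellTiter-Glo luminescence after a minimum 48 h, 37 C compound exposure with 20 nM CPT in Tdp1-knockout DT40 cells stably expressing hTDP1, seeded 400/well; qHTS titration format.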
IL-1B inflam inh: blocks inflammasome-driven IL-1 beta release | THP-1 LPS/ATP IL-1B secretion, AlphaLISA, 16 h; hits give low values | activity change, % at 57.5 µM | hit rate 4.7% among 360,000; in the data active = activity change below about -50%; inconclusive = mostly about -30% to -49%; also: % is scaled to controls: 0 for no effect and ±100 for the full control effect
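THP-1 cells pretreated 1 hr with compounds (up to 57.5 uM final), then stimulated with LPS (250 ng/mL final) plus ATP (1.25 mM final); secreted IL-1B measured by AlphaLISA after 16 hr, decreased signal indicating inhibition.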
HepG2 tox: counter-screen for TGF-b inhibitors: cytotoxicity in HepG2 cells | hit rate 0.76% among 410,000 | Potency, µM (titrated, usually from 46.1 µM), for the others: at the highest dose activity change, negative = cytotoxicity, hits mostly cytotoxic | HepG2 CAGA-GFP viability, ATP luminescence, 18 h; also: potency is read from the fitted curve at half-maximal effect
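CellTiter-Glo luminescence gave cytotoxicity after 18 hours at 37 degrees C. The cells were HepG2 CAGA-GFP in 1% FBS DMEM, stimulated with 500 pg/mL TGF-beta after compound addition. %Activity was normalised to no-cell wells (complete cell-killing) and DMSO (no toxicity), and curves were fitted and classified.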
TDP1 inh: TDP1 (human) enzyme inhibition; Q9NUW8; recombinant TDP1, AlphaScreen DNA substrate cleavage; Potency, µM (top dose mostly 130 µM), for the others: at the top dose activity change, negative = inhibition, most hits filed as inhibitors; hit rate 0.28% among 350,000; AID 485290; also: potency is read from the fitted curve at half-maximal effect; % is scaled to controls: 0 for no effect and ±100 for the full control effect; nearly all actives have a fitted effect of over 40% in size
Target sequence (Q9NUW8 whole entry, looked up): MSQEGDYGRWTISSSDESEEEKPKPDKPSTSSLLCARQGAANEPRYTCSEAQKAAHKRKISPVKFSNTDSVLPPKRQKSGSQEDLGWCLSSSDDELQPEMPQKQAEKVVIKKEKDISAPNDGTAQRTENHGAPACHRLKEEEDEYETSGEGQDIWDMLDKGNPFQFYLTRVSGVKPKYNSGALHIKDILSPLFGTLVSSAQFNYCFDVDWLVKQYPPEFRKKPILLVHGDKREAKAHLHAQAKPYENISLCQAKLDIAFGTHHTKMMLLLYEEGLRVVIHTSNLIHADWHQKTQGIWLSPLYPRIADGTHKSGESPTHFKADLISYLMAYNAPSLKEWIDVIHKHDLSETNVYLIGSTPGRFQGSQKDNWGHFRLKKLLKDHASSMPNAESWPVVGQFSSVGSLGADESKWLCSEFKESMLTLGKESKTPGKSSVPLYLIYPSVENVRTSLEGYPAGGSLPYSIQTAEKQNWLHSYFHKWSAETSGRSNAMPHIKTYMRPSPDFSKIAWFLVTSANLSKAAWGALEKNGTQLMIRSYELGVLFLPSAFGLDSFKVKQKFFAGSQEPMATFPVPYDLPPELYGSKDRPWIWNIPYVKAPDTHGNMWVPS
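Steps: enzyme plus compound, 15 min RT; add biotin/phosphotyrosine-FITC oligonucleotide (15 nM final), react 5 min; add donor/acceptor beads (10 ug/ml final), 10 min; read AlphaScreen. Tdp1 at 1 nM final.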
Active calls of the source: *; ? = inconclusive; · = no result shown; [ ] = dose if it differs, or a comment. Shown are actives, neighbours in structure and some others; about 19% of the full set was active somewhere. Unless noted, calls follow the shape of the dose curve; as a rule, active = well fitted curve in the direction sought with a large enough effect; inconclusive = small, poorly fitted or top-dose-only effect, or another doubt; inactive = no such curve, though single readings can be large; an effect the other way counts as inactive or inconclusive.

SMILES	TGFb SMAD3 inh	DT40 TDP1 no CPT	DT40 TDP1 CPT	IL-1B inflam inh	HepG2 tox	TDP1 inh
CC(C)CC(=O)NCCc1ccncc1	-18%	-1%	-11%	-1	2.8µM*	3%
COc1cccc(NC(=O)CSC2=C(C#N)C(c3ccco3)C3=C(CCCC3=O)N2)c1 (stereo not drawn)	-6%	-13%	3%	?	-16%	9%
COc1ccc(CCn2cc3c(c2-c2ccccc2Br)c(=O)n(C)c(=O)n3C)cc1OC	?	16µM*	21µM*	·	-28%	12%
CCN1CCN(C(=O)CCc2nnc(CCc3ccc(OC)cc3)o2)[C@@H](C)C1=O	-6%	3%	1%	1	0%	2%
Cc1ccc(-c2cc3c(n2-c2ccc(C)cc2)CC(C)(C)CC3=O)cc1	6%	-4%	0%	·	0%	3%
C=CCn1c(SCC(=O)Nc2ccccc2F)nc2ccccc2c1=O	15%	-17%	-17%	0	-4%	3%
CCCCNc1nc2c(S(=O)(=O)c3ccc(Br)cc3)nnn2c2ccsc12	10%	3%	-12%	·	-11%	3%
Cc1cccc(Cc2c(C)nc3nc(SCC(=O)O)nn3c2C)c1	-2%	-1%	-2%	0	-5%	8%
Cc1ccc(C(C)C)c(OCCCN(C)Cc2ccccc2)c1	?	23µM*	16µM*	-21	-57%	3%
CCOC(=O)c1ccc(S(=O)(=O)N2CCN(S(=O)(=O)CC)CC2)cc1	-6%	-5%	-17%	10	4%	2%
O=C1C2=C(Nc3ccccc3SC2c2ccccc2C(F)(F)F)c2ccccc21 (stereo not drawn)	?	3.3µM*	5.8µM*	·	-41%	12%
COc1ccc(N(CC(C)C)S(=O)(=O)c2nnc(NC(=O)CC(C)C)s2)cc1	0%	?	3.7µM*	11	-4%	·
CCOC(=O)N1CCN(C(=O)CN2C(=O)/C(=C\c3cccc(OC)c3)SC2=S)CC1	25%	8.9µM*	7.9µM*	·	24%	5%
O=C(Nc1ccc(F)c(Cl)c1)c1cc(S(=O)(=O)NCc2ccc3c(c2)OCO3)ccc1F	?	?	?	·	-13%	0%
CCCC(=O)Nc1ccc(S(=O)(=O)Nc2cc(OC)ncn2)cc1	-14%	14%	-1%	19	-2%	4%
Nc1ncnc2c1ccn2[C@H]1CN(Cc2ccc(Cl)cc2)C[C@@H](CO)O1	-6%	13µM*	16µM*	51	1%	·
CC(C)c1ccc(NC(=O)Nc2nc(C(N)c3ccccc3)cs2)cc1 (stereo not drawn)	11µM*	23µM*	?	-94*	11µM*	·
COc1cccc(NC(=O)CCC2CCN(C(=O)C(OC)c3ccccc3)CC2)c1 (stereo not drawn)	5%	21µM*	16µM*	-4	-10%	·
C[C@@H](C(=O)N1CCN(C(=O)OC(C)(C)C)CC1)n1cc(-c2cn([C@@H](C)C(=O)N3CCN(C(=O)OC(C)(C)C)CC3)nn2)nn1	·	·	·	·	·	2%
CC(=O)c1nn(-c2cccc(Br)c2)cc1C(=O)c1ccc(Cl)cc1	1%	7.3µM*	?	12	-6%	1%
O=C(Nc1ccc(Cl)c(Cl)c1)N[C@@H]1CC[C@@H](CCn2cc(C3CCCCC3)nn2)O[C@@H]1CO	·	21µM*	?	58	·	·
COc1ccc(Cl)cc1-c1cc(C(=O)Nc2ccc(Br)cc2)[nH]n1	?	?	?	?	-14%	·
COC(=O)Cc1c(C)c2ccc3c(c2oc1=O)CN(Cc1ccccc1Cl)CO3	-6%	?	?	·	-18%	-1%
